Screening data from PubChem.
Mtb MbtI inh = MbtI salicylate synthase inhibitors, primary screen, biochemical, fluorescence intensity. 100,000 compounds, 0.89% hits. P9WFX0. purified MbtI enzyme, fluorescence intensity read-out. inhibition, % (test concentration not listed); in the data active = inhibition mostly above about 56%, no sharp cut-off; inactive = mostly below about 77%
MenB inh = M. tuberculosis MenB inhibitors, primary screen, biochemical, absorbance; inhibition, % (concentration not given with the values); MenB enzyme assay, absorbance read-out; 1,4-dihydroxy-2-naphthoyl-CoA synthase (Mycobacterium tuberculosis (strain ATCC 25618 / …; 100,000 compounds, 0.43% hits; AID 540299, 2011; in the data active = inhibition above about 21%, passing the limit was not always enough
AID504770 = growth inhibition of E. coli YBA685, primary screen, V. cholerae RctB inhibitors; z-score (concentration not given with the values); E. coli YBA685 rctB-dependent plasmid, OD600 growth, 3 h; active compounds read low; AID 504770, 2011; 130,000 compounds, 0.27% hits; in the data active = z-score below about -2, passing the limit was not always enough
PV pol inh = poliovirus RdRp elongation inhibitors, primary screen, biochemical, fluorescence polarization, total intensity; Genome polyprotein (Poliovirus type 1 (strain Mahoney)), P03300; poliovirus polymerase elongation; active compounds read low; % elongation, % (compound at 16.7 µg/mL); 150,000 compounds, 0.66% hits; AID 588519, 2011; in the data active = % elongation below about 90%
Target sequence (P03300 1749-2209 limits assumed): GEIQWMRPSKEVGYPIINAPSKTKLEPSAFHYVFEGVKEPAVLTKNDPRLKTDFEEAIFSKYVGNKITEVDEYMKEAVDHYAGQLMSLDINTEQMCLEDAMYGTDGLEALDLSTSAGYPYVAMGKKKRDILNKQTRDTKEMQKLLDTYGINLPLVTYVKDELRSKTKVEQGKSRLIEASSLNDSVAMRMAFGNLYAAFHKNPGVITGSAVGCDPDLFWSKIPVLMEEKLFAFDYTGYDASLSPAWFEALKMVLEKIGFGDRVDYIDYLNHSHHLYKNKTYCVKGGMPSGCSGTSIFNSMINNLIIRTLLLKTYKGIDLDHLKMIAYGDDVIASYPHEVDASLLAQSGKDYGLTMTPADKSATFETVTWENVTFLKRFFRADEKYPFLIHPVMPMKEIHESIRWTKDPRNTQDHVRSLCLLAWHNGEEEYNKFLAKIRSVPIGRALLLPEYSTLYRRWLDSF
Numbers stand for hits; – = inactive; · = not tested or not shown; ! = not active in a repeat. Compounds with a hit are over-represented: about 1.5% of the library has one in this group of screens.

SMILES	Mtb MbtI inh	MenB inh	AID504770	PV pol inh
NNc1ccc(Br)cc1	·	–	-6.3	–
Cc1ccc(S(=O)(=O)C2(C(=O)NC(C)c3ccccc3)CC2)cc1 (configuration not stated)	·	·	–	·
CN(C)C(=O)CSc1nc2cc(S(=O)(=O)N3CCOCC3)ccc2o1	87	–	–	81
Cc1ccc(C)n1-c1n[nH]c(=S)s1	–	–	–	–
CCOC(=O)c1cnc2ccc(OCC)cc2c1NCCCN1CCOCC1	·	–	–	89
O=C(O)/C=C1\OC(=O)c2ccccc21	–	–	–	–
COc1cccc(NC(=O)c2ccnc(N3CCC(C(=O)O)CC3)c2)c1	–	–	–	–
O=C1CS/C(=N/N=C/c2ccccc2O)N1	–	–	–	–
O=S1(=O)CCN(Cc2cccc(C(F)(F)F)c2)CC1	·	·	-2.7	·
Cc1ccc(OCCn2c(CC(C)(C)C)nc3ccccc32)cc1	–	–	–	–
Cn1cnc(S(=O)(=O)N(Cc2ccccc2)Cc2ccccc2N2CCC(C(=O)O)CC2)c1	–	–	–	86
CC(=O)Nc1nc(C2CCCCC2)cs1	·	·	–	·
O=C(CC1(c2ccc(Cl)cc2)C(=O)c2ccccc2C1=O)N1CCOCC1	–	–	–	–
CCN(Cc1ccc2c(c1)OCCO2)C(=S)NCc1ccco1	88.7	–	–	–
COc1ccccc1-n1c(C)nc(=O)c(-c2ccccc2)c1C	–	–	–	–
COC(=O)c1nc2c(C)cccn2c1F	–	–	–	–
O=c1[nH]c(=S)n(CCc2ccccc2)c2c1CN(CCc1ccccc1)CN2	–	–	–	–
CCN(CCO)C1CC(=O)N(c2ccccc2C)C1=O (configuration not stated)	100	–	–	–
CCOC(=O)CSc1nnc(Cc2ccc(Cl)cc2)c(=O)[nH]1	–	–	–	–
CC(C)N(CCc1ccncc1)C(=S)NCC1CCCO1 (configuration not stated)	–	–	–	–
COc1ccc(C)cc1NC(=O)CN(C)Cc1nc2ccccc2c(=O)[nH]1	–	–	–	89.0
CC(C)OCCCNc1ncnc2sc3c(c12)CCCC3	·	·	·	-2.0
CC(C)Oc1ccccc1CN	–	32	–	–
O=C(NCc1ccccc1)c1ccco1	–	–	–	–
C[N+]1(C)C2CCC1CC(OC(=O)C(CO)c1ccccc1)C2 (configuration not stated)	65!	–	–	–
SMILES	Mtb MbtI inh	MenB inh	AID504770	PV pol inh
CN(C)C(CNCc1ccc(-n2cnc3ccccc32)cc1)c1ccco1 (configuration not stated)	–	32	–	–
O=C(N1CCC(O)(c2cccnc2)CC1)C12CC3CC(CC(C3)C1)C2	–	25	–	–
O=C(CCc1nnc2ccc(NCc3ccco3)nn12)Nc1cccnc1	–	–	–	–
O=C(NCc1ccco1)C(=S)N1CCOCC1	76	–	–	–
Nc1cc2ccccc2cc1C(=O)O	–	–	–	52
Cc1ccc2nc(N=C(N)N)nc(C)c2c1	–	–	–	–
Cc1nn(-c2ccccc2Cl)c2nc(-c3ccco3)cc(C(=O)NN)c12	–	–	–	88
Cc1ccc(OCC(O)CN2C(=O)c3ccccc3C2=O)cc1 (configuration not stated)	–	–	–	–
CCSc1ccccc1C(=O)NCCCn1ccnc1	–	39.8	–	–
O=S1NN(c2ccccc2)S(=O)NN1c1ccccc1 (configuration not stated)	–	–	–	72
O=C1CSCC(=O)N1c1ccc2c(c1)OCO2	·	·	–	·
O=C1NC(=S)N(c2ccccc2)C(=O)/C1=C\c1ccoc1	69	–	–	–
CCCN(CCC)CCNC(=O)c1cc2c(-c3ccc(Cl)cc3)nn(C)c2s1	·	·	·	–
Cc1cc2c3c([nH]c2cc1S(=O)(=O)NCCCN1CCOCC1)CC(C)(C)CC3=O	–	–	–	–
O=C(NCc1ccc2c(c1)OCO2)c1ccccc1CSc1nc2ccccc2o1	–	–	–	–
Nn1c(SCCOc2ccccc2)nnc1-c1ccccc1	–	–	–	79.0
COc1ccc(NC(=O)CC2SC(=Nc3ccccc3)N(c3ccccc3)C2=O)cc1 (configuration not stated)	–	–	–	–
CCOC(=O)c1c(C)[nH]c(C)c1S(=O)(=O)N1CCCC(C(=O)Nc2ccccc2OCC)C1 (configuration not stated)	·	·	·	-7.0
N#CC1=C(S)NC(=O)C(C#N)C12CCCCC2 (configuration not stated)	91.0	–	–	–
Cc1ccc(C)c(S(=O)(=O)Nc2cc(Cl)c3oc(=O)sc3c2)c1	62	–	–	–
CC(C)CN(C(=O)c1ccncc1)c1nc2ccccc2s1	71	–	–	87
Cc1cc(=O)[nH]c2[nH]n(-c3ccccc3)c(=O)c12	·	–	–	–
Nc1nonc1C(=O)NCCN=Cc1ccccc1O	–	–	–	–
NCCCc1ccc(F)cc1	–	–	–	–
COc1ccc(-c2nnc(SCC(=O)Nc3ccc4[nH]c(=O)[nH]c4c3)n2C2CCCCC2C)cc1 (configuration not stated)	–	–	–	–
SMILES	Mtb MbtI inh	MenB inh	AID504770	PV pol inh
CC(OC(=O)c1cc(S(=O)(=O)N(C)C)ccc1N1CCCC1)C(=O)N1CCc2ccccc21 (configuration not stated)	–	–	-3	–
CCOC(=O)CC(=O)Nc1c(NC)c2ccccc2oc1=O	–	–	–	–
O=C(CSc1nnc(-c2cc3ccccc3[nH]2)n1-c1ccccc1)N1CCNC1=O	–	–	–	58.0
CCC(=O)Nc1nnc2n1CCS2	·	·	·	–
COc1cc(OC)cc(C(=O)N2CCC(C(=O)NCCc3ccccc3)CC2)c1	–	47.9	–	–
Cc1ccc(C(=O)Sc2nc(C)cc(C)n2)cc1	78	–	–	–
Cc1scc(-c2ccccc2)[n+]1CCO	54	–	–	–
S=c1[nH]nc(-c2ccncc2)o1	97	·	–	·
CCN1CCN(CCC(=O)Nc2ccc(-c3ccccc3)cc2)CC1	–	·	–	–
COc1ccc(OCCSc2nc(C)cc(=O)[nH]2)cc1	–	51.0	–	–
O=C(Cc1nc2ccccc2[nH]1)Oc1ccccc1	·	–	–	75
CCc1ccc(NC(=O)CSc2nc3n[nH]c(C)c3c(=N)n2-c2ccc(C)cc2)cc1	·	·	·	86
Cc1cn(CCC(=O)O)c(=O)[nH]c1=O	–	–	–	–
CCc1cc(C(=O)O)n(C)n1	–	29	–	–
CCC(=O)NC(c1c(C)[nH]n(-c2ccccc2)c1=O)(C(F)(F)F)C(F)(F)F	·	–	-3.25	–
O=C(Cc1c[nH]c2ccccc12)OCC(=O)N1CCCCC1	–	–	–	–
O=C(Cn1[nH]c(=O)c2ccccc2c1=O)N1CCSC1=NCc1ccccc1	–	–	–	90
O=C(Cc1nc2ccccc2[nH]1)c1ccccc1	–	·	–	–
CCCCCCNc1nc(Oc2ccccc2)nc(Oc2ccccc2)n1	–	–	–	–
Cc1nc2c3cccnc3nn2c(C)c1CCC(=O)NCc1ccccc1	·	·	·	–
O=C(O)Cn1c2ccccc2c2n[nH]c(=S)nc21	90	–	–	–
CC(C)NC(=O)c1cnn(-c2cccc(F)c2)c1-n1cccc1	–	–	–	–
Cc1cc(C(=O)COC(=O)c2ccc3c(c2)NC(=O)CS3)c(C)n1Cc1cccs1	–	–	–	–
